Measurements taken from PubChem BioAssay (NCATS).
Where “and” joins values, the source holds several entries; their conditions need not be identical. Identical values can stand only once. Records with an inconclusive call do not appear. Calls of active or inactive are those of the source. Calls follow the shape of the dose curve; as a rule, active = well fitted curve in the direction sought with a large enough effect; inconclusive = small, poorly fitted or top-dose-only effect, or another doubt; inactive = no such curve, though single readings can be large; an effect the other way counts as inactive or inconclusive.

How the values were obtained:
C33A = test: Primary qHTS to identify gynecologic anti-cancer compounds using libraries of approved drugs and bioactive compounds (AID 1345084); details: Gynecologic cancer cell panel viability, ATPlite luminescence, 48 h; series mostly up to 57.5 µM; also: nearly all actives have a fitted effect of over 55% in size
Summary of the method: (§1)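 Luminescence from the ATPlite ATP-monitoring reagent indicates viable cell number; lower signal means cytotoxicity. Cells received compound 16 h after seeding and were exposed for 48 h across five concentrations.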

CASKI = test: as above; details: Gynecologic cancer cell panel viability, ATPlite luminescence, 48 h; series mostly up to 57.5 µM
Summary of the method: as §1

Es-2 = test: as above; details: Gynecologic cancer cell panel viability, ATPlite luminescence, 48 h; series mostly up to 57.5 µM
Summary of the method: as §1

HeLa = test: as above; details: Gynecologic cancer cell panel viability, ATPlite luminescence, 48 h; series mostly up to 57.5 µM
Summary of the method: as §1

Hek293T = test: as above; details: Gynecologic cancer cell panel viability, ATPlite luminescence, 48 h, control line for the selectivity index; series mostly up to 57.5 µM
Summary of the method: as §1

JEG-3 = test: as above; details: Gynecologic cancer cell panel viability, ATPlite luminescence, 48 h; series mostly up to 57.5 µM
Summary of the method: as §1

OV90 = test: as above; details: Gynecologic cancer cell panel viability, ATPlite luminescence, 48 h; series mostly up to 57.5 µM
Summary of the method: as §1

PA-1 = test: as above; details: Gynecologic cancer cell panel viability, ATPlite luminescence, 48 h; series mostly up to 57.5 µM
Summary of the method: as §1

SKOV3 = test: as above; details: Gynecologic cancer cell panel viability, ATPlite luminescence, 48 h; series mostly up to 57.5 µM
Summary of the method: as §1

Tov-21-G = test: as above; details: Gynecologic cancer cell panel viability, ATPlite luminescence, 48 h; series mostly up to 57.5 µM
Summary of the method: as §1

Tov112D = test: as above; details: Gynecologic cancer cell panel viability, ATPlite luminescence, 48 h; series mostly up to 57.5 µM
Summary of the method: as §1

CAOV3 = test: as above; details: Gynecologic cancer cell panel viability, ATPlite luminescence, 48 h; series mostly up to 57.5 µM
Summary of the method: as §1

[1] = Drug repurposing screens with cells derived from glioblastoma tumor samples (AID 1345199); details: GBM patient neurospheres viability, ATP luminescence, 48 h; also: nearly all actives have a fitted effect of over 40% in size; also: potency is read from the fitted curve at half-maximal effect
Summary of the method: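 Four patient lines of CD133+ GBM neurospheres were screened at several concentrations; hits were retested in those lines plus three slower-growing GBM lines, using 48-hour treatment and ATP-based viability.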

[2] = at 45.9 µM (top of the series), tumour line B
[3] = at 45.9 µM (top of the series), tumour line D
[4] = at 46.1 µM (top of the series), tumour line C
% is scaled to controls: 0 for no effect and ±100 for the full control effect.

CC(=O)OC1C(O)C(C)=C(CCC(C)CC(=O)O)C2(C)CCCC(C)(C)C12 (centres undefined)
inactive: Potency (C33A) | Potency (CASKI) | Potency (Es-2) | Potency (HeLa) | Potency (Hek293T) | Potency (JEG-3) | Potency (OV90) | Potency (PA-1) | Potency (SKOV3) | Potency (Tov-21-G) | Potency (Tov112D)

CC1=CC(=O)C[C@H]2[C@@H]1CC[C@@H](C)[C@]21CO[C@H](c2ccoc2)C1=O
inactive: Potency (C33A) | Potency (CASKI) | Potency (Es-2) | Potency (HeLa) | Potency (Hek293T) | Potency (JEG-3) | Potency (OV90) | Potency (PA-1) | Potency (SKOV3) | Potency (Tov-21-G) | Potency (Tov112D)

CCC(CC)n1ccc2c(C(=O)NCc3c(C)cc(C)[nH]c3=O)cc(C#N)cc21
inactive: Potency (C33A) | Potency (CASKI) | Potency (Es-2) | Potency (HeLa) | Potency (Hek293T) | Potency (JEG-3) | Potency (OV90) | Potency (PA-1) | Potency (SKOV3) | Potency (Tov-21-G) | Potency (Tov112D)

CC1(C)CC[C@]2(C(=O)O)CC[C@]3(C)C(=CCC4[C@@]5(C)C[C@H](O)[C@H](O[C@@H]6OC[C@H](O)[C@H](O)[C@H]6O)[C@@](C)(CO)C5CC[C@]43C)[C@@H]2C1 (some centres undefined)
inactive: Potency (C33A) | Potency (CASKI) | Potency (Es-2) | Potency (HeLa) | Potency (Hek293T) | Potency (JEG-3) | Potency (OV90) | Potency (PA-1) | Potency (SKOV3) | Potency (Tov-21-G) | Potency (Tov112D)

C=C1CC2(C(=O)O)CC1CCC2C1(C)CCCC2(C)C(=O)OC(O)C21 (centres undefined)
inactive: Potency (C33A) | Potency (CAOV3) | Potency (Es-2) | Potency (HeLa) | Potency (Hek293T) | Potency (JEG-3) | Potency (OV90) | Potency (PA-1) | Potency (SKOV3) | Potency (Tov-21-G) | Potency (Tov112D)

COC(=O)C1=COC(O[C@@H]2O[C@H](CO)[C@@H](O)[C@H](O)[C@H]2O)/C(=C\COC(=O)c2ccc(OC3OC(CO)C(O)C(O)C3O)c(OC)c2)C1CC(=O)OCCc1ccc(O)cc1 (some centres undefined)
inactive: activity change, negative = cytotoxicity (C33A) 7.7% [at 11.6 µM] | activity change, negative = cytotoxicity (CASKI) 3.94% [at 11.6 µM] | activity change, negative = cytotoxicity (Es-2) 1.38% [at 11.6 µM] | activity change, negative = cytotoxicity (HeLa) 2.44% [at 11.6 µM] | activity change, negative = cytotoxicity (Hek293T) 17.6% [at 11.6 µM] | activity change, negative = cytotoxicity (JEG-3) 2.03% [at 11.6 µM] | activity change, negative = cytotoxicity (OV90) 1.39% [at 11.6 µM] | activity change, negative = cytotoxicity (PA-1) -0.972% [at 11.6 µM] | activity change, negative = cytotoxicity (Tov-21-G) 2.92% [at 11.6 µM] | activity change, negative = cytotoxicity (Tov112D) 6.58% [at 11.6 µM]

C[C@@H](Nc1cc(NS(=O)(=O)N2CCC2)nc(SCc2cccc(F)c2F)n1)[C@@H](O)CO
inactive: Potency (C33A) | Potency (CASKI) | Potency (Es-2) | Potency (HeLa) | Potency (Hek293T) | Potency (JEG-3) | Potency (OV90) | Potency (PA-1) | Potency (Tov-21-G) | Potency (Tov112D)

CN1CCC(c2c[nH]c3ccc(NC(=O)c4ccc(F)cc4)cc23)CC1
inactive: Potency (C33A) | Potency (CASKI) | Potency (Es-2) | Potency (HeLa) | Potency (Hek293T) | Potency (JEG-3) | Potency (OV90) | Potency (PA-1) | Potency (SKOV3) | Potency (Tov-21-G) | Potency (Tov112D)

C[C@@]12C[C@]3(O)O[C@H](O1)[C@]1(COC(=O)c4ccccc4)[C@H]3C[C@@]12O[C@@H]1O[C@H](COC(=O)c2ccccc2)[C@@H](O)[C@H](O)[C@H]1O
inactive: Potency (C33A) | Potency (CASKI) | Potency (Es-2) | Potency (HeLa) | Potency (Hek293T) | Potency (JEG-3) | Potency (OV90) | Potency (PA-1) | Potency (SKOV3) | Potency (Tov-21-G) | Potency (Tov112D)

C[C@@H]1C(=O)O[C@H]2[C@H]1CC[C@@]1(C)C(=O)C=C[C@](C)(O)[C@H]21
inactive: Potency (C33A) | Potency (CASKI) | Potency (Es-2) | Potency (HeLa) | Potency (Hek293T) | Potency (JEG-3) | Potency (OV90) | Potency (PA-1) | Potency (SKOV3) | Potency (Tov-21-G) | Potency (Tov112D)

CCOc1cc2ncc(C#N)c(Nc3ccc(OCc4ccccn4)c(Cl)c3)c2cc1NC(=O)/C=C/CN(C)C
inactive: Potency (C33A) | Potency (CAOV3) | Potency (Es-2) | Potency (Hek293T) | Potency (JEG-3) | Potency (OV90) | Potency (Tov112D)

CCCCC/C=C\C/C=C\CCCCCCCC(=O)O
inactive: activity, negative = cell killing [1, 2] -6.32% | activity, negative = cell killing [1, 3] -10.3% | activity, negative = cell killing [1, 4] 11.8%

CN(C)CCCN1c2ccccc2C(C)(C)c2ccccc21
active: Potency ([1]; tumour line A) 14.1 µM
inactive: activity, negative = cell killing [1, 4] 1.86%

CC1(C)C(C=C(Cl)Cl)C1C(=O)OCc1cccc(Oc2ccccc2)c1 (centres undefined)
inactive: activity, negative = cell killing [1, 2] -14.8% | activity, negative = cell killing [1, 3] -15.5% | activity, negative = cell killing [1, 4] 6.86%

C[C@]12C=CC(=O)N[C@@H]1CC[C@@H]1[C@@H]2CC[C@]2(C)[C@@H](C(=O)Nc3cc(C(F)(F)F)ccc3C(F)(F)F)CC[C@@H]12
inactive: activity, negative = cell killing [1, 4] -29.8%

CC(NNC(=O)c1ccccc1)c1ccccc1 (centres undefined)
inactive: activity, negative = cell killing [1, 2] -15.6% | activity, negative = cell killing [1, 3] -19.2% | activity, negative = cell killing [1, 4] -40.2%

O=C(Nc1cccnn1)N1CCC(=Cc2cccc(Oc3ccc(C(F)(F)F)cn3)c2)CC1
inactive: Potency (CAOV3) | Potency (Es-2) | Potency (HeLa) | Potency (JEG-3) | Potency (Tov-21-G) | Potency (Tov112D)

CCCCC(CC)COC(=O)CC(C(=O)OCC(CC)CCCC)S(=O)(=O)O (centres undefined)
inactive: activity, negative = cell killing [1, 2] 1.3% | activity, negative = cell killing ([1]; at 46 µM (top of the series), tumour line A) -17.3% and -22.7% | activity, negative = cell killing [1, 4] -38.9%

CCCCC(=O)O[C@]1(C(=O)CO)[C@H](C)C[C@H]2[C@@H]3CCC4=CC(=O)C=C[C@]4(C)[C@@]3(F)[C@@H](O)C[C@@]21C
inactive: activity, negative = cell killing [1, 2] -7.12% | activity, negative = cell killing [1, 3] -22.7% | activity, negative = cell killing [1, 4] -23.5%
